Bioassay records deposited in PubChem BioAssay by National Center for Advancing Translational Sciences (NCATS).
The list is not random: actives were taken first. Their share in the collection is about 8%.
Lassa entry inh = inhibitors of Lassa virus binding or cell entry; Lassa virus pseudotype entry inhibition, cell reporter; Potency, µM (highest dose often 37.9 µM), inactives show at the highest dose activity change, negative = inhibition, actives largely listed as inhibitors; 1.2% of 300,000 active; calls by dose curve; tested in HEK293 cells; also: potency is read from the fitted curve at half-maximal effect; % is scaled to controls: 0 for no effect and ±100 for the full control effect; nearly all actives have a fitted effect of over 50% in size
FMDV antiviral = blocks foot and mouth disease virus; FMDV antiviral cell-based qHTS; Potency, µM (top dose mostly 57.9 µM), inactives show at the highest dose activity change, negative = inhibition, usual class: inhibitors; 1.2% of 410,000 active; calls by dose curve; tested in HEK293T cells; also: read-out not given here; potency is read from the fitted curve at half-maximal effect; % is scaled to controls: 0 for no effect and ±100 for the full control effect; nearly all actives have a fitted effect of over 45% in size
HCMV antiviral = blocks human cytomegalovirus replication. HFF cells, HCMV-luciferase reporter, 72 h; hits give low values. activity change, negative = inhibition, % at 57.5 µM. 4.5% of 410,000 active. AID 1259415; in the data active = activity change below about -60%; inconclusive = no clear call, values can overlap the other calls; inactive = above about -39%; also: % is scaled to controls: 0 for no effect and ±100 for the full control effect
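Steps: HFFs plated, 16 h 37C; compounds added; HCMV-luciferase added to MOI 1 PFU/cell; 72 h 37C; OneGlo reagent, 5 min room temperature; luminescence read, normalized to controls.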
MARV entry inh = inhibitors of Marburg virus binding or cell entry; Marburg virus pseudotyped entry inhibition, cell reporter; Potency, µM (series often up to 37.8 µM), for the others: at the highest dose activity change, negative = inhibition, actives largely listed as inhibitors; 1.8% of 300,000 active; AID 540276; calls by dose curve; tested in HEK293 cells; also: potency is read from the fitted curve at half-maximal effect; % is scaled to controls: 0 for no effect and ±100 for the full control effect
SARS PLpro yeast = SARS-CoV PLP inhibition in yeast. 0.19% of 330,000 active. S. cerevisiae expressing SARS-CoV PLpro, growth rescue. Potency, µM (highest dose often 32.9 µM), for the others: top-dose activity, positive = growth rescue, actives largely listed as activators; calls by dose curve; also: potency is read from the fitted curve at half-maximal effect; 0% is about no effect; nearly all actives have a fitted effect of over 55% in size
HCV inhibitor = HCV inhibition | 3.4% of 340,000 active | AID 651820 | Huh7.5.1 HCVcc-Cre infection, luciferase reporter, 44 h | Potency, µM (titrated, usually from 41.8 µM), for the others: at the highest dose activity change, negative = inhibition, actives largely listed as inhibitors; active = well fitted inhibition curve with a large enough effect; inconclusive = small, poorly fitted or top-dose-only effect, or another doubt; inactive = no such curve, though single readings can be large or run the other way; also: potency is read from the fitted curve at half-maximal effect; % is scaled to controls: 0 for no effect and ±100 for the full control effect
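Cells (1,000/well) were plated 4 h before compound, then infected with HCVcc-Cre virus (~0.5 moi). After 44 h further culture, infection was read as luciferase luminescence following a 15 min substrate incubation at room temperature.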
The depositor's hits bear a star; [ ] = another dose, or the depositor's remark.

Results for Nn1cc(Br)c(=O)[nH]c1=O ?
FMDV antiviral: 11.3%

What do the screens show for `Cc1cccc2c1nc(-c1ccccc1)n1cnnc21`?
Lassa entry inh: 0.1%; FMDV antiviral: inconclusive; HCMV antiviral: -68.7*; MARV entry inh: 14.3%; SARS PLpro yeast: 2.5%; HCV inhibitor: -1.5%

What do the screens show for `O=C(Cc1ccc(NC(=O)N2CCCCc3ccccc32)cc1)NCc1ccccc1`?
Lassa entry inh: inconclusive; FMDV antiviral: -20.3%; HCMV antiviral: 20.5

What do the screens show for `Cc1ccc(C)c(N2CCN(C(=O)Nc3ccc4c(c3)N(C)C(=O)CS4)CC2)c1`?
FMDV antiviral: 15.8µM*; HCMV antiviral: -15.9; SARS PLpro yeast: -9.3%; HCV inhibitor: 10µM*

How did CCN(CC)S(=O)(=O)c1cnccc1N1CCN(c2cccc(Cl)c2)CC1 do in these assays?
Lassa entry inh: inconclusive; FMDV antiviral: 39.8µM*; HCMV antiviral: -29.3; MARV entry inh: inconclusive; SARS PLpro yeast: -52.6%; HCV inhibitor: -18.2%

Results for O=C(N/N=C/c1ccccn1)c1cc(-c2ccccc2)nc2ccccc12 ?
FMDV antiviral: -40.9%; HCMV antiviral: 9.5; SARS PLpro yeast: -3.6%; HCV inhibitor: 10.6%

How did Cc1ccc(-n2ncc3c2ncn2c(C)nnc32)cc1C do in these assays?
Lassa entry inh: -12.4%; HCMV antiviral: -66.8*; MARV entry inh: -10.3%; SARS PLpro yeast: 1.3%; HCV inhibitor: 1.0%

Results for CN(C)CCNC(=O)c1cccc2nc3c(ccc4ccccc43)nc12 ?
Lassa entry inh: inconclusive; FMDV antiviral: -23.5%; HCMV antiviral: -96.4*; MARV entry inh: inconclusive; HCV inhibitor: 7.94µM*

Results for Cc1ccc(OCC(=O)NNC(=O)CCC(=O)NCc2ccccc2)cc1 ?
Lassa entry inh: 9.8%; FMDV antiviral: -13.4%; HCMV antiviral: -14.6; MARV entry inh: inconclusive; SARS PLpro yeast: -2.6%; HCV inhibitor: -11.6%

How did Cc1nc2nc(-c3cccs3)cn2nc1C do in these assays?
Lassa entry inh: 10.3µM*; FMDV antiviral: 1.0%; HCMV antiviral: 150.4; MARV entry inh: inconclusive; SARS PLpro yeast: -1.1%; HCV inhibitor: 7.8%

How did COc1cc(NC(=O)c2cccc3c(-c4cccnc4)coc23)cc(OC)c1OC do in these assays?
FMDV antiviral: 12.6µM*; HCMV antiviral: -39.3

What do the screens show for `N#Cc1cc(C#N)c(SCC(=O)N2CC(=O)Nc3ccccc32)nc1N`?
FMDV antiviral: -23.5%; HCMV antiviral: -15.2; SARS PLpro yeast: 2.2%; HCV inhibitor: inconclusive

Results for N#C/C(=C/c1ccc(N2CCCCC2)o1)C(=O)Nc1ccc(Cl)cc1 ?
Lassa entry inh: inconclusive; FMDV antiviral: 48.2%; HCMV antiviral: 24.4; MARV entry inh: 2.6%; SARS PLpro yeast: 4.6%; HCV inhibitor: inconclusive

Results for Cc1ccc(C(=O)N2CCCCC2)cc1NC1=C(Cl)C(=O)N(Cc2ccccc2)C1=O ?
FMDV antiviral: inconclusive; HCMV antiviral: -66.3*; SARS PLpro yeast: -5.8%; HCV inhibitor: inconclusive

Results for CCN1CCN(c2nc(Nc3cccc(OC)c3)nc(N)c2[N+](=O)[O-])CC1 ?
FMDV antiviral: -27.9%; HCMV antiviral: 81.9; SARS PLpro yeast: 1.7%; HCV inhibitor: inconclusive

What do the screens show for `COc1ccc(CNC(=O)c2ccc(N(C)S(=O)(=O)c3ccc(C)cc3)cc2)cc1`?
Lassa entry inh: inconclusive; FMDV antiviral: -15.1%; HCMV antiviral: 27.2; MARV entry inh: inconclusive; SARS PLpro yeast: 1.5%; HCV inhibitor: 4.47µM*

Results for CN(C(=O)c1cccc(NC(=O)C2CCCN(C(=O)OC(C)(C)C)C2)c1)C1CCC1 (stereo not drawn) ?
FMDV antiviral: inconclusive; HCMV antiviral: -21.5; SARS PLpro yeast: 5.9%; HCV inhibitor: -12.5%

Results for O=C(O)C[C@H](SCc1ccc(C(=O)O)o1)C(=O)O ?
MARV entry inh: -0.1%

Results for COc1ccc([N+](=O)[O-])cc1NC(=O)CSc1nc(C)c(C)c(C)n1 ?
Lassa entry inh: 0.5%; FMDV antiviral: -19.7%; HCMV antiviral: 50.8; MARV entry inh: 2.6%; SARS PLpro yeast: 24.1%; HCV inhibitor: 14.6%

How did CCOc1ccc(-c2cc(C)[n+](CCO)c(-c3ccc(OCC)cc3)c2)cc1 do in these assays?
Lassa entry inh: inconclusive; FMDV antiviral: -27.4%; HCMV antiviral: -76.9*; MARV entry inh: inconclusive; SARS PLpro yeast: -7.0%; HCV inhibitor: -23.8%

Results for O=C(Cn1cncn1)N1CCOc2ccc(CN3CCN(c4ccccc4)CC3)cc2C1 ?
FMDV antiviral: -4.8%

Results for CC(C)C(C)NC(=O)CSc1nc2scc(-c3ccco3)c2c(=O)n1-c1ccccc1 (stereo not drawn) ?
Lassa entry inh: -12.8%; FMDV antiviral: 0.0%; HCMV antiviral: -63.5*; MARV entry inh: -37.5%; SARS PLpro yeast: 3.5%; HCV inhibitor: 8.2%

How did COc1ccc(CNCc2cn(-c3cccc(F)c3)nc2-c2ccc(C)o2)cc1 do in these assays?
FMDV antiviral: -16.7%; HCMV antiviral: -25.9; SARS PLpro yeast: -2.1%; HCV inhibitor: 10µM*

Results for COc1ccc2c(C#CCCO)c(-c3ccc(S(C)(=O)=O)cc3)sc2c1 ?
FMDV antiviral: -24.7%; HCMV antiviral: -20.4; SARS PLpro yeast: 2.9%; HCV inhibitor: inconclusive

What do the screens show for `COc1cc(NC(=O)c2cc(C(C)C)on2)c(OC)cc1Cl`?
Lassa entry inh: inconclusive; FMDV antiviral: -8.3%; HCMV antiviral: 84.7; MARV entry inh: 14.6µM*; SARS PLpro yeast: -18.6%; HCV inhibitor: 11.2µM*

What do the screens show for `CCN1CCN(c2cc(C)c3cc(NC(=O)c4cncc(Br)c4)ccc3n2)CC1`?
Lassa entry inh: -25.4%; FMDV antiviral: -25.3%; HCMV antiviral: inconclusive; MARV entry inh: inconclusive; SARS PLpro yeast: 3.5%; HCV inhibitor: 5.62µM*

What do the screens show for `CCc1noc(C)c1C(=O)Nc1nc(-c2ccc(NC(C)=O)cc2)cs1`?
Lassa entry inh: inconclusive; FMDV antiviral: 22.4µM*; HCMV antiviral: -33.8; MARV entry inh: inconclusive; SARS PLpro yeast: -2.7%; HCV inhibitor: 10µM*

How did CSc1nc(-c2ccccc2)nc2ccccc12 do in these assays?
HCMV antiviral: 32.6

Results for COC(=O)C1=C(C(=O)OC)[C@]2([C@H]3CCCCN[C@@H](Cc4ccccc4)C(=O)N3Cc3ccccc3)C=C[C@H]1O2 ?
FMDV antiviral: inconclusive; HCMV antiviral: -69.5*; SARS PLpro yeast: -0.4%; HCV inhibitor: 11.2µM*

Results for CCc1nnc2n1N=C(c1ccc(-c3cc(Cl)ccc3Cl)o1)CS2 ?
Lassa entry inh: inconclusive; FMDV antiviral: inconclusive; HCMV antiviral: 1.7; MARV entry inh: inconclusive; SARS PLpro yeast: 3.3%; HCV inhibitor: -21.8%
